# Test results published in PubChem BioAssay AID493169 (National Center for Advancing Translational Sciences (NCATS), 2011).
# Inconclusive results are not listed. Where a call stands in place of a potency, no number is given. Calls of active or inactive are those of the source. Calls follow the shape of the dose curve; as a rule, active = well fitted inhibition curve with a large enough effect; inconclusive = small, poorly fitted or top-dose-only effect; inactive = flat fitted curve, though single readings scatter.
# Assay: CHOP2 Reporter Counterscreen Assay for Inhibitors of Ubiquitin-specific Protease USP2a;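 also: activated enterokinase alone at 50 pM in a cell-free format rather than USP2a or CHOP2; nearly all actives have a fitted effect of over 55% in size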
# Conditions: purified enterokinase, fluorogenic substrate, 485/531 nm; series mostly up to 38.3 µM
# Method in brief: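 Cell-free counterscreen with pre-activated enterokinase alone (50 pM final) in 20mM Tris-HCl pH 8.0, 2mM CaCl2, 2mM beta-mercaptoethanol, 0.05% CHAPS; compound preincubation 30 min RT, reporter substrate 25nM final, fluorescence read after 10 min (Ex 485/Em 531).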
# Potency is read from the fitted curve at half-maximal effect.
row,Compound,Potency
1,CC(NC(=O)COc1ccccc1-c1ccccc1)c1ccccc1 (configuration not stated),inactive
2,O=C(c1ccco1)N1CCN(C(c2cccs2)c2sc3ncnn3c2O)CC1 (configuration not stated),inactive
3,NC1=NC(=O)/C(=C/c2cccc(-c3ccc(S(N)(=O)=O)cc3)c2)S1,inactive
4,COC(=O)CC1Oc2ccc(C)cc2NC1=O (configuration not stated),inactive
5,Cc1ccc(N2CN=c3s/c(=C\c4cccnc4)c(=O)n3C2)cc1,inactive
6,Cc1ccc([C@@H]2CC=C(C(=O)O)[C@H](c3cccc(Cl)c3)N2S(=O)(=O)c2ccc(C)cc2)cc1,inactive
7,CCOc1ccc(NC(=O)CSc2nnc(Cn3c(=O)sc4ccccc43)n2C)cc1,inactive
8,CN(C)S(=O)(=O)c1ccc(C(=O)NCCN=C2NS(=O)(=O)c3ccccc32)cc1,inactive
9,CCC(CO)Oc1cc(NCc2cccc(C)c2)c2ncn(C(C)C)c2c1 (configuration not stated),inactive
10,CCc1sc(/C=C(/C#N)C(N)=S)cc1[N+](=O)[O-],inactive
11,Cc1ccc(S(=O)(=O)Nc2ccc(N3CCOCC3)cc2)cc1,inactive
12,O=C(O)CC(C(=O)O)N1C(=O)/C(=C/C=C/c2ccco2)SC1=S (configuration not stated),3.55 µM (active)
13,Cc1c(C(=O)NCc2c(F)cc(F)cc2F)oc2ccc(S(=O)(=O)N3CCOCC3)cc12,inactive
14,c1ccc(-c2nc3nc4ccccc4nc3n2Cc2ccco2)cc1,inactive
15,COc1cccc(C(=O)NC(C)c2ccc(-c3ccccc3)cc2)c1OC (configuration not stated),inactive
16,O=c1oc2c(CN3CCCCC3)c(O)ccc2c2c1CCCCC2,inactive
17,CCOC(=O)C1CCN(CC(O)COc2ccc(C(C)(C)C)cc2)CC1 (configuration not stated),inactive
18,COc1ccc(OC)c(NC(=O)CSc2nc(O)cc(=O)n2CC(C)C)c1,inactive
19,CCOc1ccc(C=NNc2ccc(S(=O)(=O)Nc3ccccc3C(=O)O)cc2[N+](=O)[O-])cc1,11.2 µM (active)
20,CCCCC(CC)CN=C(N)NC(N)=NCCCCCCN=C(N)NC(N)=NCC(CC)CCCC (configuration not stated),5.62 µM (active)
21,CCC/C(O)=C1\C(=O)CC(C)(C)CC1=Nc1ccc(OC)cc1OC,inactive
22,CCOC(=O)N1CCC(NC(=O)c2ccc(OC)c(CN3CC(=O)N4CCCC4C3=O)c2)CC1 (configuration not stated),inactive
23,O=C(Nc1ccc(Oc2ccc(Cl)cc2)cc1)c1ncn[nH]1,inactive
24,COc1cc(/C=C/c2cc[n+](C)cc2)ccc1OCC(=O)Nc1ccc(Cl)c(Cl)c1,11.2 µM (active)

row,Compound,Potency
1,COc1ccc(NC(=S)NC(=O)/C=C/c2ccco2)cc1,inactive
2,Cc1ccc(C(=O)NCCCc2ccccc2)s1,inactive
3,O=C(CSCc1cnn(-c2ccccc2)c1-n1cccc1)NCC1CCCO1 (configuration not stated),inactive
4,FC(F)Sc1ccc(NC(=S)NC2CCCCC2)cc1,inactive
5,O=C(N/N=C/c1ccc(-c2ccc(Cl)c(C(=O)O)c2)o1)c1cc2c(ccc3ccccc32)o1,11.2 µM (active)
6,CCc1cc2c(=O)c(-n3cnc4ccccc43)coc2cc1O,inactive
7,CC(=O)N1c2c(cc(Br)cc2S(=O)(=O)NCc2cccnc2)CC1C (configuration not stated),inactive
8,CCc1ccccc1OCC(=O)Nc1ccc(N2CCCC2)cc1C,10 µM (active)
9,COc1cccc(OC)c1-c1nn2c(-c3cc(-c4ccccc4)n[nH]3)nnc2s1,5.62 µM (active)
10,O=C(Nc1nnc(-c2cccs2)o1)c1cccc(Oc2ccccc2)c1,inactive
11,O=C(Nc1ccccc1)Nc1snnc1C(=O)Nc1cccc(O)c1,inactive
12,O=C(NN=Cc1ccc(N2CCOCC2)s1)c1ccc([N+](=O)[O-])cc1,inactive
13,CC(C)c1ccc(NC(=O)C(c2ccc3c(c2)OCO3)N2CCCCC2)cc1 (configuration not stated),inactive
14,N#Cc1cc(Sc2ccccn2)c(Sc2ccccn2)cc1C#N,inactive
15,CC(C)OCCCNC(=O)CN1C(=O)CC(C)(C)S(=O)(=O)c2ccccc21,inactive
16,Cc1ccccc1[C@@H]1C(C#N)=C(N)S[C@H]1C(=O)c1ccccc1,inactive
17,Cc1[nH]c2ccccc2c1C(c1ccccn1)c1c(C)[nH]c2ccccc12,inactive
18,c1coc(CNc2nc(-c3cccs3)cs2)c1,inactive
19,Cc1ccc(C(=O)N/C(=C/c2ccco2)C(=O)Nc2cccc(C(=O)O)c2)cc1,10 µM (active)
20,CCN(CC(=O)Nc1ccc(NC(C)=O)cc1)C(=O)c1ccc(N2CCC(C)CC2)c([N+](=O)[O-])c1,inactive
21,CC(=O)c1ccc(Nc2ncnc3c2oc2ccccc23)cc1,inactive
22,O=C(CN1CCOCC1)Nc1ccc(C2CCCCC2)cc1,inactive
23,COc1ccc(C(=O)OCC(=O)c2c[nH]c3ccccc23)c(OC)c1,inactive
